Compound activity as filed in PubChem BioAssay.
Compounds with a hit are over-represented: about 2.1% of the library has one in this group of screens.
TDP-43 yeast inh – qHTS of TDP-43 Inhibitors; TDP-43 expressing yeast growth rescue, BacTiter-Glo, 24 h; Potency, µM (titrated, usually from 46.1 µM), usual class: activators; 1.8% of 410,000 active; AID 652104, 2013; note: nearly all actives have a fitted effect of over 50% in size
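Readout is BacTiter-Glo luminescence of cell growth, so inhibitors register as activators. TDP-43-expressing yeast at OD600=0.02 in galactose medium, after raffinose pregrowth to mid-log, were incubated with compound for 24 hr at 30 deg C.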
Abeta yeast res – qHTS for compounds that reverse cellular toxicity of Amyloid beta (A-beta) peptide in yeast: Primary Screen | yeast expressing A-beta42, growth rescue, OD600, 48 h; response scale: 0% DMSO, 100% iron-clioquinol control | 0.063% of 410,000 active | AID 1347071, 2019 | Potency, µM (series often up to 46.1 µM), hits mostly activators; note: nearly all actives have a fitted effect of over 55% in size
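Growth rescue measured by 600 nm absorbance after 48 h yeast culture at 30 C with compound. Values normalized between DMSO and an equimolar ferric chloride plus clioquinol control.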
aSyn yeast inh – qHTS of alpha-syn Inhibitors; Potency, µM (series often up to 46.1 µM), usual class: activators; 0.14% of 370,000 active; Yeast expressing alpha-synuclein, growth rescue, BacTiter-Glo, 24 h; note: nearly all actives have a fitted effect of over 65% in size
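Galactose-induced alpha-syn yeast (OD600=0.02, raffinose-pregrown) + pinned cpd, 24 hr, 30 deg C; growth by BacTiter-Glo luminescence. Growth restoration scores as activation.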
FUS yeast rescue – qHTS for Suppressors of FUS Proteinopathy: Primary screen using FUS-linked yeast assay; 0.24% of 390,000 active; S. cerevisiae FUS-expressing, growth rescue, OD600, 24 h; Potency, µM (highest dose often 76.6 µM), usual class: activators; note: nearly all actives have a fitted effect of over 55% in size
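Cultures pregrown in 2.5% raffinose medium are shifted to minimal medium containing 2% galactose to express toxic FUS. Compounds are tested at several concentrations. After 24hr at 30C, growth is quantified at 600 nm absorbance.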
A number is an active result; – = inactive; ? = inconclusive; · = no result shown; [ ] = dose if it differs, or a comment. Calls come from the whole dose curve; as a rule, active = well fitted curve in the direction sought with a large enough effect; inconclusive = small, poorly fitted or top-dose-only effect, or another doubt; inactive = no such curve, though single readings can be large; an effect the other way counts as inactive or inconclusive.

SMILES | TDP-43 yeast inh | Abeta yeast res | aSyn yeast inh | FUS yeast rescue
CCCNC(=S)N1CCC(C(=O)c2ccc(F)cc2)CC1 | · | – | – | –
CC(C)[C@@H]1CC[C@@H](C)c2c(-c3ccccc3)n[nH]c21 | 11µM | – | ? | –
CCc1nnc(NC(=O)c2nc(SCc3ccc(F)cc3)ncc2Cl)s1 | 16µM | – | · | ?
O=C(Nc1cccc([N+](=O)[O-])c1)N1CCCc2ccccc21 | 11.2µM | – | – | –
Cc1ccc(-c2csc3ncnc(Cl)c23)cc1 | 16µM | – | – | –
COc1ccc(Cc2nc3c4cnn(-c5ccccc5F)c4ncn3n2)cc1 | ? | – | · | –
COc1ccc(C(=O)Oc2ccc(=O)n(-c3ccccc3)n2)cc1 | 14µM | – | – | –
COc1ccc(/C=C/c2nc(C#N)c(N3CCCCCC3)o2)cc1OC | 17.8µM | – | · | –
Cc1cc(-c2nc3ccccc3[nH]2)ccc1N | – | – | – | –
CCc1ccc(S(=O)(=O)c2nnn(-c3cccc(C)c3)c2N)cc1 | 22.4µM | – | · | –
NS(=O)(=O)c1ccc(Sc2ccc3c(c2)CCC3)nc1 | 16µM | – | – | –
CC(C)CCNC(=O)/C=C/c1ccc(Br)cc1 | 22.4µM | – | – | ·
Cc1nc2ccc(C(=O)Nc3ccccc3Cl)cc2s1 | 11µM | – | – | –
Cc1cccc(N2N=C(C(=O)OCC(=O)c3ccccc3)CCC2=O)c1 | – | – | – | –
CCCc1cc(N2CCN(c3ccccc3F)CC2)n2cnnc2n1 | 20µM | – | · | –
Cn1nc(C(C)(C)C)cc1C(=O)N1CCCCC1c1cc(C(=O)Nc2cccc3c2CCCC3)no1 (stereo unspecified) | – | – | – | 32µM
CCN(CCCNC(=O)C1CCN(C(=O)c2cc3sccc3n2C)CC1)Cc1ccccc1 | – | – | – | –
Cc1cc(Cl)ccc1OCC(=O)N/N=C/c1ccc(OC2OC(CO)C(O)C(O)C2O)cc1 (stereo unspecified) | – | – | – | –
CCN(CC)c1c([N+](=O)[O-])c(=O)n(C)c2ccccc12 | – | – | – | –
Cc1ccc(N2C(=O)C3C4C=CC(CNC(=S)Nc5ccc(Cl)cc5)(O4)C3C2=O)cc1 (stereo unspecified) | 14µM | – | – | ·
O=S(=O)(c1ccc(Cl)cc1)N1CCN(c2ccc(N3CCOCC3)nn2)CC1 | – | – | – | –
COc1cc(C(O)c2nc(-c3cccc(C(F)(F)F)c3)cs2)ccc1F (stereo unspecified) | – | – | – | –
CN1C(=O)c2ccccc2Sc2ccc(NC(=O)c3ccccc3F)cc21 | 18µM | – | · | –
C=CCc1cccc(/C=N/NC(=O)CNc2ccccc2OC)c1O | 11.2µM | – | – | –
Cc1nc(NS(=O)(=O)c2ccccc2)sc1C(=O)NNS(=O)(=O)c1ccccc1 | – | – | – | –
SMILES | TDP-43 yeast inh | Abeta yeast res | aSyn yeast inh | FUS yeast rescue
COC(=O)CCc1c[nH]c2ccc([N+](=O)[O-])cc12 | – | – | – | –
CC(C)NC(=O)NC(=O)COC(=O)C1CCCN1C(=O)c1cccs1 (stereo unspecified) | – | – | – | –
COc1cccc(NC(=O)NC2CCN(CC(=O)Nc3ccccc3[N+](=O)[O-])CC2)c1 | – | – | – | –
CCN(Cc1ccccc1)C(=S)NC(=O)c1ccccc1Br | – | 10µM | – | –
COc1ccccc1NC(=O)C(C)Sc1nccn1C (stereo unspecified) | – | – | – | –
Cc1nn(-c2cccc(C(F)(F)F)c2)c(Cl)c1/C=N/Nc1cccc(C(=O)O)c1 | ? | – | – | –
COc1ccc([N+](=O)[O-])cc1NC(=O)CSCc1ccccc1 | 12.6µM | – | – | –
CCOC(=O)CCCCCC(=O)Nc1ccc2c(c1)C(=O)N([C@@H](C)CO)C[C@H](C)[C@H](CN(C)C(=O)NC(C)C)OCCCC[C@H](C)O2 | – | – | – | ?
COC(=O)C(CCSC)NC(=O)c1c(C)oc2ncn(CC(C)C)c(=O)c12 (stereo unspecified) | – | – | · | –
CC(=O)c1cnn(-c2ccccc2)c1C | – | – | – | –
O=C(Nc1nccs1)c1cc(-c2ccccc2)nc2ccccc12 | 14µM | – | – | –
